# Hits are enriched below; roughly 17% of the tested compounds scored in any of these assays.
# HT1080 IDH1KD tx – qHTS for induction of synthetic lethality in tumor cells producing 2HG: qHTS for the HT-1080-IDH1KD cell line; HT-1080 IDH1 knockdown viability, ATP luminescence, 48 h; 2% of 360,000 active; AID 686971, 2013; Potency, µM (doses to about 46.1 µM), for inactives: at the highest dose activity, negative = toxicity, hits mostly cytotoxic;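 also: 0% = DMSO wells and -100% = cell-free medium wells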
#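 CellTiter-Glo luminescence after 48 h compound exposure at 37 degrees C of IDH1-knockdown HT-1080 cells in 5% FBS RPMI. %Activity scaled between DMSO wells and cell-free media wells, with curves fitted and assigned curve classes.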
# HepG2 tox-1 – qHTS for Inhibitors of TGF-b: Cytotox Counterscreen. HepG2 CAGA-GFP viability, ATP luminescence, 18 h. Potency, µM (top dose mostly 46.1 µM), without a hit: at the highest dose activity change, negative = cytotoxicity, usual class: cytotoxic. 0.76% of 410,000 active
#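 CellTiter-Glo luminescence gave cytotoxicity after 18 hours at 37 degrees C. The cells were HepG2 CAGA-GFP in 1% FBS DMEM, stimulated with 500 pg/mL TGF-beta after compound addition. %Activity was normalised to no-cell wells (complete cell-killing) and DMSO (no toxicity), and curves were fitted and classified.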
# TDP1 cell noCPT – qHTS for Inhibitors of human tyrosyl-DNA phosphodiesterase 1 (TDP1): qHTS in cells in absence of CPT. 15% of 420,000 active. Potency, µM (highest dose often 46.2 µM), inactives show at the top dose activity change, negative = growth inhibition, hits mostly inhibitors. DT40 Tdp1-/- hTDP1 cells, no CPT, ATP luminescence, 48 h; also: % is scaled to controls: 0 for no effect and ±100 for the full control effect; nearly all actives have a fitted effect of over 55% in size
#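 Luminescent ATP content (CellTiter-Glo) served as the growth readout. Knockout chicken DT40 cells expressing human TDP1 were exposed to compounds without camptothecin for a minimum 48 hr at 37 °C.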
# TGFb SMAD3 inh – qHTS for Inhibitors of TGF-b | HepG2 CAGA-GFP TGF-b/SMAD3 reporter, GFP fluorescence, 18 h; TGF-beta stimulated, 500 pg/mL final | Potency, µM (top dose mostly 46.1 µM), without a hit: at the highest dose activity, negative = inhibition, usual class: inhibitors | 1.2% of 410,000 active | AID 588855, 2011; also: % is scaled to controls: 0 for no effect and ±100 for the full control effect; nearly all actives have a fitted effect of over 65% in size
#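 Read-out: total well GFP (ex488/em500-530) summed from mean per-cell fluorescence. Cells: HEPG2 CAGA-GFP, 1% FBS DMEM, 18 h at 37 degrees C with 500 pg/mL final TGF-beta. Unstimulated wells served as the full-inhibition control; stimulated DMSO wells = 0%.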
# DT40 TDP1 CPT – qHTS for Inhibitors of human tyrosyl-DNA phosphodiesterase 1 (TDP1): qHTS in cells in presence of CPT; chicken DT40 Tdp1-/-;hTDP1 cells + 20 nM CPT, ATP luminescence, 48 h; Potency, µM (series often up to 46.2 µM), without a hit: top-dose activity change, negative = growth inhibition, usual class: inhibitors; 12% of 420,000 active; AID 686979, 2013; also: % is scaled to controls: 0 for no effect and ±100 for the full control effect; nearly all actives have a fitted effect of over 55% in size
#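 Cell growth measured by CellTiter-Glo luminescence after a minimum 48 h, 37 C compound exposure with 20 nM CPT in Tdp1-knockout DT40 cells stably expressing hTDP1, seeded 400/well; qHTS titration format.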
# HT1080-NT tox – qHTS for induction of synthetic lethality in tumor cells producing 2HG: qHTS for the HT-1080-NT fibrosarcoma cell line; HT-1080-NT fibrosarcoma viability, CellTiter-Glo ATP luminescence, 48 h; Potency, µM (doses to about 46.1 µM), for inactives: top-dose activity, negative = less viability, most hits filed as cytotoxic; 1.6% of 360,000 active; AID 686970, 2013;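 also: NT is the 2HG producing partner of a matched IDH1 knockdown line; 0% = DMSO-treated cells and -100% = media-only wells without cells; nearly all actives have a fitted effect of over 55% in size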
#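 A 48-hour cytotoxicity screen used HT-1080-NT cells plated 2 hours before compound delivery. ATP-based CellTiter-Glo luminescence measured viability, normalized to DMSO and no-cell controls.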
# TGFb CAGA inh – qHTS for Inhibitors of TGF-b: Confirmation of Cherry Picks; shares compounds with TGFb SMAD3 inh; 63% of 1,600 active; Potency, µM (top dose mostly 46.1 µM), for the others: at the top dose activity, negative = inhibition, usual class: inhibitors; HepG2 CAGA-GFP TGF-b reporter, GFP fluorescence, 18 h; cells stimulated with TGF-beta, 500 pg/mL; also: % is scaled to controls: 0 for no effect and ±100 for the full control effect; nearly all actives have a fitted effect of over 65% in size
# HepG2 tox-2 – qHTS for Inhibitors of TGF-b: Cytotox Counterscreen for Cherry Picks. shares compounds with TGFb SMAD3 inh. HepG2 CAGA-GFP viability, ATP luminescence, 18 h; cells stimulated with TGF-beta, 500 pg/mL. Potency, µM (doses to about 46.1 µM), without a hit: at the highest dose activity, negative = cytotoxicity, hits mostly inhibitors. 27% of 1,600 active. AID 720535, 2013; also: % is scaled to controls: 0 for no effect and ±100 for the full control effect; nearly all actives have a fitted effect of over 70% in size
# CCL64 TGFb inh – qHTS for Inhibitors of TGF-b: CCL64 Cells Orthogonal Assay for Cherry Picks; shares compounds with TGFb SMAD3 inh; Potency, µM (titrated, usually from 46.1 µM), without a hit: at the top dose activity, negative = inhibition, most hits filed as inhibitors; 41% of 1,600 active; CCL64 CAGA-GFP reporter, TGF-b stimulated, GFP fluorescence, 18 h; also: nearly all actives have a fitted effect of over 65% in size
# COP TGFb inh – qHTS for Inhibitors of TGF-b: Hit Validation in HepG2 Cells using COP promoter. 3% of 1,600 active. HepG2 COP-GFP TGF-b reporter, GFP fluorescence, 18 h; cells stimulated by added recombinant TGF-beta. AID 720537, 2013. shares compounds with TGFb SMAD3 inh. Potency, µM (top dose mostly 46.1 µM), for the others: at the highest dose activity, negative = inhibition, hits mostly inhibitors; also: nearly all actives have a fitted effect of over 70% in size
# Numbers without * were called inactive; ? = inconclusive; / = no result given. Calls follow the shape of the dose curve; as a rule, active = well fitted curve in the direction sought with a large enough effect; inconclusive = small, poorly fitted or top-dose-only effect, or another doubt; inactive = no such curve, though single readings can be large; an effect the other way counts as inactive or inconclusive. Potency is read from the fitted curve at half-maximal effect.
SMILES,HT1080 IDH1KD tx,HepG2 tox-1,TDP1 cell noCPT,TGFb SMAD3 inh,DT40 TDP1 CPT,HT1080-NT tox,TGFb CAGA inh,HepG2 tox-2,CCL64 TGFb inh,COP TGFb inh
O=c1c2ccccc2c(=O)n(Cc2ccccc2)n1Cc1ccccc1,-4%,-16%,-18%,11µM*,6%,2%,?,-29%,18µM*,?
CCSc1nsc(NC(=O)Nc2cccc(F)c2)n1,6.5µM*,-41%,4.1µM*,7.1µM*,21µM*,12µM*,7.3µM*,6.5µM*,?,104%
COc1cc(/C=C/C(=O)c2ccc3c(c2)OCCO3)cc(Br)c1OCC(=O)N(C)C,3.7µM*,-175%,7.3µM*,4µM*,8.2µM*,4.6µM*,3.7µM*,3.3µM*,21µM*,-29%
NC(=O)c1cc([N+](=O)[O-])c(Cl)cc1NCc1ccncc1,4%,6%,?,?,?,0%,18µM*,-28%,-9%,18%
COc1ccc(NC(=O)N(C)C[C@H]2Oc3c(NC(=O)c4nc5ccccc5s4)cccc3C(=O)N([C@@H](C)CO)C[C@H]2C)cc1,-3%,-6%,?,11µM*,?,-15%,?,-22%,18µM*,38%
O=[N+]([O-])c1c(Nc2cccc(O)c2)cc(Cl)c2nonc12,8.2µM*,3.5µM*,1.8µM*,3.5µM*,1.8µM*,5.2µM*,2.9µM*,3.3µM*,2.9µM*,4.6µM*
O=C1NC(=O)C2(Br)Nc3ccc(Br)cc3C(=O)C2N1 (stereo unspecified),0%,-15%,0%,-3%,-12%,-2%,/,/,/,/
O=C(C#Cc1ccccc1)Nc1cccc(F)c1,3.7µM*,-5%,5.8µM*,4µM*,4.1µM*,?,2.1µM*,6.5µM*,5.8µM*,-2%
